What all share (test): DAPPL (digital affinity profiling via proximity ligation, sequencing); 10 mM Tris-HCl pH 7.5, 50 mM NaCl, 1 mM DTT, 4% glycerol, room temperature, 30 min; GST-TFs on glutathione beads, 16-mer random dsDNA library, 0.1% formaldehyde crosslink after washing; high values mean tight binding
One assay concerns the target T1, FEV (Homo sapiens, UniProt Q99581 1-238).
T1 sequence: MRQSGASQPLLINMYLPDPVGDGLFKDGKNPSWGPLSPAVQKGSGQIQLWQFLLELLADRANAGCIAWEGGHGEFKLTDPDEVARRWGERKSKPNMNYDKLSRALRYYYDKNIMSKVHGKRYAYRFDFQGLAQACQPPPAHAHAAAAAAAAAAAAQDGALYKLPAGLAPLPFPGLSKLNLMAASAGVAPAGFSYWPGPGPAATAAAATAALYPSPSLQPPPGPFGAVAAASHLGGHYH
Particulars: protein: recombinant; tags: N-terminal GST; dsDNA, one strand shown. In short, it runs like this: (§1)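 In yeast, human transcription factors were expressed with a GST fusion, then pulled down on glutathione beads and given DNA barcodes. Pooled with a tag-only sample, they were exposed to 200 nmole of a 16-mer random double-stranded DNA library (Tris/NaCl/DTT/glycerol buffer, room temperature, 30 min), washed, crosslinked with 0.1% formaldehyde, proximity-ligated using BsaI/T4 ligase for 1 h at 37 °C, PCR-amplified and read on an Illumina NextSeq500. Each hexamer's frequency of reads for a factor, divided by the matching frequency for the tag-only sample, gives the binding signal.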

A further assay concerns the target ETV5 (Homo sapiens, UniProt P41161 1-510). Particulars: protein: recombinant; tags: N-terminal GST; dsDNA, one strand shown. In short, it runs like this: as §1
A further assay deals with HSF1 (Homo sapiens, UniProt Q00613 1-529). Particulars: protein: recombinant; tags: N-terminal GST; chain copies: 3; dsDNA, one strand shown. The gist of the method:
as §1

The next assay addresses T2, SPIC (Homo sapiens, UniProt Q8N5J4 1-248).
T2 sequence: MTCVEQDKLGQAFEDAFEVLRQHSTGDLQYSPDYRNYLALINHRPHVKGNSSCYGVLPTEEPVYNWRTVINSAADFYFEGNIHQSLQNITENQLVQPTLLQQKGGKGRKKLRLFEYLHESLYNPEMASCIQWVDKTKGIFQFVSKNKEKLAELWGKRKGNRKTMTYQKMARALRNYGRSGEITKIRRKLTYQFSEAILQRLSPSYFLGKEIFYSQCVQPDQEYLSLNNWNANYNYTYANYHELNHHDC
The note with it: protein: recombinant; tags: N-terminal GST; dsDNA, one strand shown. The gist of the method:
as §1

A further assay deals with ELF4 (Homo sapiens, UniProt Q99607 1-663). The note with it: protein: recombinant; tags: N-terminal GST; dsDNA, one strand shown. In short, it runs like this:
as §1

Another assay has as its target T3, ELK4 (Homo sapiens, UniProt P28324-2 1-405).
T3 sequence: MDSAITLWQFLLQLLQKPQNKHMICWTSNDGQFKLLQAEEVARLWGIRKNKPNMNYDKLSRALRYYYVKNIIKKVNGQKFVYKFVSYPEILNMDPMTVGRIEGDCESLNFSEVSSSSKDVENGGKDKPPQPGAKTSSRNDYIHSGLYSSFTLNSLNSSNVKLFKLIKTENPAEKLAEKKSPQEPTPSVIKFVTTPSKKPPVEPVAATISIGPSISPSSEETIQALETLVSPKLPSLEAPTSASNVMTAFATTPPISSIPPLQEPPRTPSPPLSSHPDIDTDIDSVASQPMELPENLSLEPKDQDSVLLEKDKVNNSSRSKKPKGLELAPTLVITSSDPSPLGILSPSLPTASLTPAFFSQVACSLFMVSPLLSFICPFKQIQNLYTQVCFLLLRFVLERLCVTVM
Particulars: protein: recombinant; tags: N-terminal GST; dsDNA, one strand shown. In short, it runs like this: as §1

In a further assay the target is T4, ETV2 (Homo sapiens, UniProt O00321 1-342).
T4 sequence: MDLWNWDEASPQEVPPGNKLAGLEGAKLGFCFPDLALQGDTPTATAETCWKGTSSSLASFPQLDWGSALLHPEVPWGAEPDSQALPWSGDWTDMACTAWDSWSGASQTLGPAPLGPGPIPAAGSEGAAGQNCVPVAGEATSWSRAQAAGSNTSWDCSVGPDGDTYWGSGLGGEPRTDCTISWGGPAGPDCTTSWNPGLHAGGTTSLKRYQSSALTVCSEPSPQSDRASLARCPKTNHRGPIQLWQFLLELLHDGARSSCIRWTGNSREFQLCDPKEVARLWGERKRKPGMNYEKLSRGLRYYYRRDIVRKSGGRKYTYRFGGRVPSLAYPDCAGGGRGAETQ
Particulars: protein: recombinant; tags: N-terminal GST; dsDNA, one strand shown. In short, it runs like this: as §1

A further assay concerns the target T5, ELF3 (Homo sapiens, UniProt P78545 1-371).
T5 sequence: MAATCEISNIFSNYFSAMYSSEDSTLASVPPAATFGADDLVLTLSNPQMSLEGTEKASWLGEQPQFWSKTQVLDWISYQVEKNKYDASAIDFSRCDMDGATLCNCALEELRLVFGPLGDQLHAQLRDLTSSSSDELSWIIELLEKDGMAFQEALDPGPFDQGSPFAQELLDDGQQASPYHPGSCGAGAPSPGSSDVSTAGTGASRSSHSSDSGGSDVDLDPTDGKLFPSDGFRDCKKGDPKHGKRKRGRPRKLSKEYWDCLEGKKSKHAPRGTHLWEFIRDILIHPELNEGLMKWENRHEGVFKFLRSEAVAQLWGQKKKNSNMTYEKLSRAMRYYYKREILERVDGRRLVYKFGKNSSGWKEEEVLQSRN
Particulars: protein: recombinant; tags: N-terminal GST; dsDNA, one strand shown. The gist of the method: as §1

A further assay has as its target CRX (Homo sapiens, UniProt O43186 1-299). The note with it: protein: recombinant; tags: N-terminal GST; dsDNA, one strand shown. The gist of the method: as §1
For the next assay, the target named is ETV1 (Homo sapiens, UniProt P50549 1-477). The note with it: protein: recombinant; tags: N-terminal GST; dsDNA, one strand shown. The gist of the method: as §1

These results are taken from PMC7862700, “An all-to-all approach to the identification of sequence-specific readers for epigenetic DNA modifications on cytosine”.

Sequence of ETV5 (P41161 whole entry): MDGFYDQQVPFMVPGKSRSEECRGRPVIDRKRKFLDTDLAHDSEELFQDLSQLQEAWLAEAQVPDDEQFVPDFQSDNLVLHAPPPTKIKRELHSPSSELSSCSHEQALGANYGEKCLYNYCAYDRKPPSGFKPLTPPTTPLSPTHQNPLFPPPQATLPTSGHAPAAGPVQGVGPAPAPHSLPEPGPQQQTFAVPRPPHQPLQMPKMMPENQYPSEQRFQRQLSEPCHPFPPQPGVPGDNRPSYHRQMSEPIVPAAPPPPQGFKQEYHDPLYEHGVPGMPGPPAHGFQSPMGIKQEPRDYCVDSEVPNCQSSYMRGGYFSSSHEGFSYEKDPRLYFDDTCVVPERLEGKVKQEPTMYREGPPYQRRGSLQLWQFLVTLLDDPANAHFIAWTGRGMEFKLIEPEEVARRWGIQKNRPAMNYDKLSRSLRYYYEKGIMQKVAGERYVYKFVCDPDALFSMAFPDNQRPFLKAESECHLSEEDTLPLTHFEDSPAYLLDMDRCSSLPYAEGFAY
Sequence of ETV1 (P50549 whole entry): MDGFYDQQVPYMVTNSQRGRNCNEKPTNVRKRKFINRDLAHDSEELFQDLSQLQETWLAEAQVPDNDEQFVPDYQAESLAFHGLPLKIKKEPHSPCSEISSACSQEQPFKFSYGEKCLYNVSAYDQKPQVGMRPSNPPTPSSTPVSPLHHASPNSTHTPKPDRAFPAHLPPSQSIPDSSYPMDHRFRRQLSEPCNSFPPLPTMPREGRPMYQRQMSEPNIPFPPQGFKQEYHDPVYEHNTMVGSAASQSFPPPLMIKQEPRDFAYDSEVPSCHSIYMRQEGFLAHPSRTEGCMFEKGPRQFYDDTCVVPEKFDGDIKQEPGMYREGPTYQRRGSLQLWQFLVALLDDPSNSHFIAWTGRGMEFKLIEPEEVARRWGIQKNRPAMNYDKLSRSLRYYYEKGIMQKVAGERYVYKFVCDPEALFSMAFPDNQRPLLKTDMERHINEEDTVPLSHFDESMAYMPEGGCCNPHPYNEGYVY
Sequence of HSF1 (Q00613 whole entry): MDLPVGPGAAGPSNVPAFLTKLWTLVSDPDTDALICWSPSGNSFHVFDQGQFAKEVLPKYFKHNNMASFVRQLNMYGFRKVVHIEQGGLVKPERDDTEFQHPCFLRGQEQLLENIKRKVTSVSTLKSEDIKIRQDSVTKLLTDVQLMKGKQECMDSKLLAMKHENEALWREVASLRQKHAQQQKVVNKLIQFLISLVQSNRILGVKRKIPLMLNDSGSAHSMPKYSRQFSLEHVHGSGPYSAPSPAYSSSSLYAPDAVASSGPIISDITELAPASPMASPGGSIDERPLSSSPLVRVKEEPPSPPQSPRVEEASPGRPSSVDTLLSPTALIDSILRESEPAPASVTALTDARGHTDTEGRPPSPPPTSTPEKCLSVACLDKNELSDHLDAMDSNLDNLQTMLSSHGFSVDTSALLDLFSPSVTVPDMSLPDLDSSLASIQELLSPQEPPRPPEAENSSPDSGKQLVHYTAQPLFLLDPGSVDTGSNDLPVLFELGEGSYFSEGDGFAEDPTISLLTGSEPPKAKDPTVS
Sequence of ELF4 (Q99607 whole entry): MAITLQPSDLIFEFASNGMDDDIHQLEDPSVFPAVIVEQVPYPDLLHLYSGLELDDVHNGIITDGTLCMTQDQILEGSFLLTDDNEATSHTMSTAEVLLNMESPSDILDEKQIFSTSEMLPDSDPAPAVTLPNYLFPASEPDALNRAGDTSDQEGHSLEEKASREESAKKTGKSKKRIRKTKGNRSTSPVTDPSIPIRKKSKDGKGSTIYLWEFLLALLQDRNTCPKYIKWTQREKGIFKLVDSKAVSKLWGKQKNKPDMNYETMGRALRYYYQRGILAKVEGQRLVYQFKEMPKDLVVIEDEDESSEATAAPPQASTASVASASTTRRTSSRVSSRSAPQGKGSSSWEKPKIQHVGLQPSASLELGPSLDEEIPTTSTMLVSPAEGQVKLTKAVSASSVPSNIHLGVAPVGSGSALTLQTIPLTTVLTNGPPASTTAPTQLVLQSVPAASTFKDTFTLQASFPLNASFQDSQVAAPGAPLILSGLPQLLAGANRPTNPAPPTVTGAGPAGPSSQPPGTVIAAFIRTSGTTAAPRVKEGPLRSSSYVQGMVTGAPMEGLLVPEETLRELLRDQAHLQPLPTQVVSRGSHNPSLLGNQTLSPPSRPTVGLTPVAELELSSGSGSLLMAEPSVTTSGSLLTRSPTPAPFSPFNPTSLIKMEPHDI
Sequence of CRX (O43186 whole entry): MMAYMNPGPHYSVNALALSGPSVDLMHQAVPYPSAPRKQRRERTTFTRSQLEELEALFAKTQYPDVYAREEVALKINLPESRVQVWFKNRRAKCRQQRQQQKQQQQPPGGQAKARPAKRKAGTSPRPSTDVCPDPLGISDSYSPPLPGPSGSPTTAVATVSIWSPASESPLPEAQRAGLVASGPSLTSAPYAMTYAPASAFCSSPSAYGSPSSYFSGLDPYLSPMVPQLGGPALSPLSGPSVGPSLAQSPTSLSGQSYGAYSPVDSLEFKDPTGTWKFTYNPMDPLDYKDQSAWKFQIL

For CTCGAA, the binding signal is 1.17 fold enrichment (6-mer frequency, TF over GST control) with FEV; 1.2 fold enrichment (6-mer frequency, TF over GST control) with ETV5; 4.2 fold enrichment (6-mer frequency, TF over GST control) in the assay with HSF1; 1.15 fold enrichment (6-mer frequency, TF over GST control) in the assay with SPIC; 1.2 fold enrichment (6-mer frequency, TF over GST control) with ELF4; 1.34 fold enrichment (6-mer frequency, TF over GST control) with ELK4. Moreover, the binding signal in the assay with ETV2 was 1.16 fold enrichment (6-mer frequency, TF over GST control); in the assay with ELF3, 1.11 fold enrichment (6-mer frequency, TF over GST control); with CRX, 1.9 fold enrichment (6-mer frequency, TF over GST control); with ETV1, 1.1 fold enrichment (6-mer frequency, TF over GST control).

For TATACT, the binding signal with FEV was 1.29 fold enrichment (6-mer frequency, TF over GST control); with ETV5 it was 1.34 fold enrichment (6-mer frequency, TF over GST control); in the assay with HSF1 it was 1.4 fold enrichment (6-mer frequency, TF over GST control); with SPIC, 1.43 fold enrichment (6-mer frequency, TF over GST control); with ELF4, 1.31 fold enrichment (6-mer frequency, TF over GST control); with ELK4, 1.25 fold enrichment (6-mer frequency, TF over GST control). In addition, the binding signal with ETV2 is 1.31 fold enrichment (6-mer frequency, TF over GST control); in the assay with ELF3, 1.3 fold enrichment (6-mer frequency, TF over GST control); with CRX, 1.68 fold enrichment (6-mer frequency, TF over GST control); with ETV1, 1.34 fold enrichment (6-mer frequency, TF over GST control).

GAACTT: the binding signal with FEV was 1.72 fold enrichment (6-mer frequency, TF over GST control); with ETV5 it was 1.66 fold enrichment (6-mer frequency, TF over GST control); in the assay with HSF1, 2.03 fold enrichment (6-mer frequency, TF over GST control); with SPIC, 1.71 fold enrichment (6-mer frequency, TF over GST control); with ELF4, 1.52 fold enrichment (6-mer frequency, TF over GST control); in the assay with ELK4 it was 1.48 fold enrichment (6-mer frequency, TF over GST control). Moreover, the binding signal is 1.44 fold enrichment (6-mer frequency, TF over GST control) in the assay with ETV2; 1.5 fold enrichment (6-mer frequency, TF over GST control) with ELF3; 1.32 fold enrichment (6-mer frequency, TF over GST control) with CRX; 1.68 fold enrichment (6-mer frequency, TF over GST control) with ETV1.

Regarding ATGGGT, the binding signal in the assay with FEV is 1.28 fold enrichment (6-mer frequency, TF over GST control); with ETV5, 1.5 fold enrichment (6-mer frequency, TF over GST control); with HSF1, 1.08 fold enrichment (6-mer frequency, TF over GST control); in the assay with SPIC, 1.36 fold enrichment (6-mer frequency, TF over GST control); with ELF4 it was 1.35 fold enrichment (6-mer frequency, TF over GST control); in the assay with ELK4 it was 1.33 fold enrichment (6-mer frequency, TF over GST control). Further, the binding signal was 1.36 fold enrichment (6-mer frequency, TF over GST control) with ETV2; 1.31 fold enrichment (6-mer frequency, TF over GST control) with ELF3; 1.11 fold enrichment (6-mer frequency, TF over GST control) with CRX; 1.21 fold enrichment (6-mer frequency, TF over GST control) with ETV1.

As to TTCCAG, the binding signal was 1.05 fold enrichment (6-mer frequency, TF over GST control) in the assay with FEV; 1.06 fold enrichment (6-mer frequency, TF over GST control) with ETV5; 3.69 fold enrichment (6-mer frequency, TF over GST control) with HSF1; 1.02 fold enrichment (6-mer frequency, TF over GST control) in the assay with SPIC; 1.17 fold enrichment (6-mer frequency, TF over GST control) in the assay with ELF4; 1.15 fold enrichment (6-mer frequency, TF over GST control) in the assay with ELK4. Further, the binding signal with ETV2 was 1.12 fold enrichment (6-mer frequency, TF over GST control); with ELF3, 1.05 fold enrichment (6-mer frequency, TF over GST control); with CRX, 1.68 fold enrichment (6-mer frequency, TF over GST control); in the assay with ETV1, 1.05 fold enrichment (6-mer frequency, TF over GST control).

Take TCTCGC: the binding signal in the assay with FEV is 1.64 fold enrichment (6-mer frequency, TF over GST control); with ETV5 it was 1.6 fold enrichment (6-mer frequency, TF over GST control); with HSF1, 2.5 fold enrichment (6-mer frequency, TF over GST control); with SPIC it was 1.4 fold enrichment (6-mer frequency, TF over GST control); with ELF4 it was 1.75 fold enrichment (6-mer frequency, TF over GST control); with ELK4 it was 1.76 fold enrichment (6-mer frequency, TF over GST control). The binding signal in the assay with ETV2 was 1.96 fold enrichment (6-mer frequency, TF over GST control); with ELF3, 1.88 fold enrichment (6-mer frequency, TF over GST control); in the assay with CRX, 1.84 fold enrichment (6-mer frequency, TF over GST control); with ETV1, 1.75 fold enrichment (6-mer frequency, TF over GST control).

As for AAAAAC, the binding signal with FEV was 1.28 fold enrichment (6-mer frequency, TF over GST control); in the assay with ETV5, 1.26 fold enrichment (6-mer frequency, TF over GST control); in the assay with HSF1, 1.19 fold enrichment (6-mer frequency, TF over GST control); with SPIC, 1.27 fold enrichment (6-mer frequency, TF over GST control); with ELF4, 1.31 fold enrichment (6-mer frequency, TF over GST control); with ELK4, 1.14 fold enrichment (6-mer frequency, TF over GST control). Also, the binding signal with ETV2 is 1.32 fold enrichment (6-mer frequency, TF over GST control); with ELF3 it was 1.3 fold enrichment (6-mer frequency, TF over GST control); in the assay with CRX, 1.16 fold enrichment (6-mer frequency, TF over GST control); with ETV1 it was 1.27 fold enrichment (6-mer frequency, TF over GST control).

With CATGCT, the binding signal with FEV was 1.22 fold enrichment (6-mer frequency, TF over GST control); with ETV5, 1.13 fold enrichment (6-mer frequency, TF over GST control); with HSF1 it was 1.13 fold enrichment (6-mer frequency, TF over GST control); with SPIC, 1.34 fold enrichment (6-mer frequency, TF over GST control); with ELF4, 1.15 fold enrichment (6-mer frequency, TF over GST control); with ELK4 it was 1.3 fold enrichment (6-mer frequency, TF over GST control). Besides, the binding signal with ETV2 is 1.35 fold enrichment (6-mer frequency, TF over GST control); with ELF3, 1.27 fold enrichment (6-mer frequency, TF over GST control); with CRX, 1.1 fold enrichment (6-mer frequency, TF over GST control); with ETV1, 1.19 fold enrichment (6-mer frequency, TF over GST control).
